Hits are enriched below; roughly 12% of the tested compounds scored in any of these assays.
BAZ2B inh: blocks human BAZ2B. Q9UIF8. AlphaScreen BAZ2B-H3K14Ac peptide displacement. Potency, µM (doses to about 114 µM), usual class: inhibitors. 360,000 compounds, 4.4% hits. AID 504333; further: nearly all actives have a fitted effect of over 60% in size
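Compounds, titrated to a top concentration of 110 uM, were incubated 30 min at room temperature with preformed BAZ2B/acetyl-K14 H3 peptide complex (50 nM each). Proximity signal was measured by AlphaScreen after 20 min with beads.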
G9a block: inhibitors of human histone lysine methyltransferase G9a; Q96KQ7; G9a H3K9 monomethylation, AlphaScreen, 2 h; Potency, µM (doses to about 102 µM), hits mostly inhibitors; 350,000 compounds, 8.8% hits; AID 504332; further: nearly all actives have a fitted effect of over 75% in size
Target sequence (Q96KQ7 913-1193 limits assumed): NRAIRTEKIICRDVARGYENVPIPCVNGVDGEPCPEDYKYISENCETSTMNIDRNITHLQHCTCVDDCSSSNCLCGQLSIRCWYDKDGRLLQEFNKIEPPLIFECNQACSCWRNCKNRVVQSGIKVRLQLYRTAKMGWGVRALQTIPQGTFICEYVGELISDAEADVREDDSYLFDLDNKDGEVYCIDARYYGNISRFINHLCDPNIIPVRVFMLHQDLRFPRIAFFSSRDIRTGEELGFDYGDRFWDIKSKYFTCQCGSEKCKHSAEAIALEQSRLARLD
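Using a bead-based AlphaScreen, monomethylated H3K9 product from 2 h room-temperature reactions (G9a 20 nM, peptide 500 nM, SAM 20 uM) was detected with 0.5 ug/mL rabbit anti-H3K9me1 antibody.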
Sfp inh: blocks B. subtilis Sfp PPTase activity. Q9F4F7. Biochemical Sfp PPTase activity, qHTS. Potency, µM, usual class: inhibitors. 310,000 compounds, 3.5% hits;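 further: the enzyme is Sfp with the accession as filed and its product quenches rhodamine fluorescence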
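With Hepes-Na pH 7.6 buffer containing 10 mM MgCl2, Sfp (15 nM) modified BHQ-2-YbbR (12.5 uM) using rhodamine-CoA (5 uM). Two reads 30 minutes apart at 525/598 nm yielded each well's rate.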
HP1b chromo inh: blocks HP1-beta chromodomain binding to methylated histone tails; AlphaScreen HP1-beta / biotin-H3K9me3 peptide binding; Potency, µM (titrated, usually from 114 µM), hits mostly inhibitors; 390,000 compounds, 0.56% hits; P83916; further: nearly all actives have a fitted effect of over 70% in size
Target sequence (P83916 whole entry, looked up): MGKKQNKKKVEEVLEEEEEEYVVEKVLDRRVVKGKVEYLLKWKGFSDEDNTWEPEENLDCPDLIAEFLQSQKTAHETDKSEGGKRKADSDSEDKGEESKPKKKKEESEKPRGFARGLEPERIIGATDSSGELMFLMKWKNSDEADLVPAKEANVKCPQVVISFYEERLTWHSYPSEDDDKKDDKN
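AlphaScreen: HP1-beta (50 nM) preformed 30 min with biotin-H3(1-18)K9me3 peptide (50 nM) in PBS pH 7.4, 0.01% Tween-20. Compound added for 30 min at RT, then streptavidin donor/nickel chelate acceptor beads (10 ug/mL) for 30 min.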
JMJD2A Tudor inh: inhibitors of human JMJD2A Tudor domain | O75164 | AlphaScreen JMJD2A-Tudor / H3K4me3 peptide binding | Potency, µM (top dose mostly 114 µM), usual class: inhibitors | 390,000 compounds, 4.4% hits; further: nearly all actives have a fitted effect of over 50% in size
Of the large screens only hits and unclear results are named; the others gave an inactive call; ! = not active in a repeat. The call rests on the fitted dose curve; in most records, active means well fitted curve in the direction sought with a large enough effect; inconclusive means small, poorly fitted or top-dose-only effect, or another doubt; inactive means no such curve, though single readings can be large; an effect the other way counts as inactive or inconclusive.

CCOc1ccc(S(=O)(=O)NCc2cccnc2)cc1NC(=O)c1ccccc1	none (no result: BAZ2B inh, G9a block, Sfp inh)
COC(=O)Cn1c(=O)c2c(nc3n2CCN3c2cccc(C)c2)n(C)c1=O	G9a block inconclusive (no result: Sfp inh)
CC(C)(C)C(=O)[C@@H]1[C@@H]2C(=O)N(Cc3ccccc3)C(=O)[C@@H]2[C@H]2c3ccccc3C=CN12	G9a block 10µM (no result: HP1b chromo inh, JMJD2A Tudor inh)
COc1ccc(-c2cccc(C(=O)N3CCOCC3)c2)cc1	none
Cc1nn(CC(=O)N/N=C/c2cccs2)c(C)c1[N+](=O)[O-]	none
O=C(NCCN1CCCC1)c1ccc(Cn2c(=S)[nH]c3cc4c(cc3c2=O)OCO4)cc1	G9a block inconclusive, JMJD2A Tudor inh 40µM
CN(C)S(=O)(=O)c1ccc(C(=O)NCc2ccco2)cc1	none
CSc1nc2ccc(NC(=O)c3ccc(F)c(F)c3)cc2s1	none
CC1=C(C(=O)OCCC#N)C(c2cc3c(cc2Br)OCO3)NC(=O)N1 (centres undefined)	none
CCc1ccc(C(C)NC(=O)c2ncn[nH]2)cc1 (centres undefined)	BAZ2B inh 50µM
O=C1NC[C@H](c2ccccc2)OC(=O)[C@H](Cc2ccc(F)cc2)C/C=C\C[C@@H]1CC(=O)N(CCO)Cc1ccccc1	none (no result: BAZ2B inh, G9a block, Sfp inh)
Cc1ccc(S(=O)(=O)N2CN(CC3CCCO3)c3nc4ccccc4nc32)cc1 (centres undefined)	G9a block 28.2µM
Cc1cccc2cc(CN(Cc3ccco3)C(=O)c3ccncc3)c(=O)[nH]c12	Sfp inh 50µM
CCOC(=O)Cc1csc(N)n1	G9a block inconclusive
C[C@@H](O)C1NC(=O)[C@H](CCCCN)NC(=O)c2cc([N+](=O)[O-])cc(F)c2NCCCC[C@@H](C(N)=O)NC1=O (some centres undefined)	G9a block inconclusive
O=C(C1CCCO1)N1CCN(S(=O)(=O)c2ccccc2)CC1 (centres undefined)	G9a block inconclusive
O=C(CCN1CCc2ccccc2C1)c1ccc2c(c1)OCCO2	G9a block 8.9µM, Sfp inh 45µM
O=C(NCc1ccccc1)c1cc(S(=O)(=O)N2CCOCC2)ccc1F	G9a block inconclusive
C=CCNc1nc(-c2cccs2)c(CC(=O)O)s1	BAZ2B inh inconclusive
NC(=S)N/N=C/c1ccccc1	G9a block inconclusive
Cc1cc(-c2nsc(=O)o2)c(S(C)(=O)=O)s1	G9a block 2µM, HP1b chromo inh inconclusive, JMJD2A Tudor inh inconclusive
Cn1c(CNC(=O)c2ccccc2F)nnc1SCC(=O)NCc1ccccc1	none
CCC(=O)c1ccc(OCC(=O)Nc2nc(C)cs2)cc1	none (no result: BAZ2B inh, G9a block, Sfp inh)
O=C(CN1CCN(C(=O)C2CCCO2)CC1)Nc1ccc(Cl)c(Cl)c1 (centres undefined)	G9a block 79.4µM
Cc1ccc(C(=O)NCC(=O)NCc2ccccc2F)s1	none (no result: BAZ2B inh, G9a block, Sfp inh)
CCCCCCCCS(=O)c1sc2nc3c(cc2c1N)CCCC3 (centres undefined)	none (no result: BAZ2B inh, G9a block, Sfp inh)
O=C(Oc1ccc(F)cc1)c1ccc2c(=O)n3c(nc2c1)CCC3	G9a block 50.1µM (no result: Sfp inh)
COc1ccc2nc3cc(Cl)ccc3c(C#N)c2c1	G9a block 50µM
COC(=O)[C@@]12CCCN1[C@H](c1ccc(-c3ccccc3)cc1)[C@H]1C(=O)N(C)C(=O)[C@H]12	JMJD2A Tudor inh 79µM (no result: Sfp inh)
COc1cccc(NC(=O)CN(C)CC(=O)NC(C)c2ccccc2)c1 (centres undefined)	G9a block 71µM
COc1ccc(-n2c(C(C)n3nc(C)c([N+](=O)[O-])c3C)n[nH]c2=S)cc1 (centres undefined)	G9a block 6.31µM, JMJD2A Tudor inh 12.6µM
O=C(OCc1ccccc1)c1cccnc1Cl	none
CCN(CC)C(=O)CC(c1cc(OC)c(OC)c(OC)c1)c1c(OC)cc(OC)c2c(-c3ccccc3)cc(=O)oc12 (centres undefined)	BAZ2B inh 50.1µM, G9a block inconclusive, JMJD2A Tudor inh 56.2µM
O=C(Nc1ccc2oc(-c3ccccc3Cl)nc2c1)c1ncn[nH]1	BAZ2B inh 50µM, G9a block inconclusive, JMJD2A Tudor inh 28µM
COc1ccc(C2=NNC(=Nc3cc(S(=O)(=O)N(C)C)ccc3C)SC2)c(OC)c1	Sfp inh inconclusive
CCCCOC(=O)CSc1nc(N)c(C#N)c(-c2ccc(OC)cc2)c1C#N	none
COc1cccc(C2C(C(=O)c3cc4ccccc4o3)=C(O)C(=O)N2c2cc(C)on2)c1 (centres undefined)	G9a block 45µM
C/C(=N\Nc1ccc(C(F)(F)F)cn1)c1ccncc1	none
Cc1cc(F)ccc1NC(=O)C(C(C)C)N1Cc2ccccc2C1=O (centres undefined)	none (no result: Sfp inh)
Cc1ccc(OCCCCn2cnc3ccccc32)cc1	G9a block inconclusive, Sfp inh 40µM
NS(=O)(=O)c1ccc(N/N=C/c2ccc(O)cc2O)c([N+](=O)[O-])c1	BAZ2B inh inconclusive (no result: G9a block)
CN(C)CCNCc1ccc(OC2CCCC2)cc1	G9a block 79µM
O=C1CCC(=O)N1c1ccccc1OS(=O)(=O)c1ccccc1	none
CC(=O)N(CC(=O)N(CC(=O)O)c1ccc(Cl)cc1)c1ccc(Cl)cc1	none (no result: BAZ2B inh, G9a block, Sfp inh)
COc1cc(C(=O)CCN2CCC(c3ccccc3)C2)cc(OC)c1OC (centres undefined)	G9a block 3.5µM
CCn1c(COc2ccccc2)nnc1SCC(=O)c1cccc([N+](=O)[O-])c1	G9a block 39.8µM, JMJD2A Tudor inh inconclusive
Nc1c(CC(=O)O)cccc1C(=O)c1ccc(Br)cc1	none (no result: BAZ2B inh, HP1b chromo inh, JMJD2A Tudor inh)
O=S(=O)(c1ccc(F)cc1F)N1CCN(CCO)CC1	none (no result: BAZ2B inh, G9a block, Sfp inh)
Cn1nnnc1SCC(=O)Nc1nc2c(s1)CCCC2	none
C=CCNc1nc(C2(C)CC3(CC(C)(C)OC3=O)C(=O)O2)cs1 (centres undefined)	G9a block 39.8µM
O=C(N/N=C/c1ccncc1)c1cccc([N+](=O)[O-])c1	none (no result: HP1b chromo inh, JMJD2A Tudor inh)
CCCOc1ccc(C(=O)N(Cc2ccc(N(C)C)cc2)CC2CCCO2)cc1 (centres undefined)	BAZ2B inh 40µM, G9a block 11µM, HP1b chromo inh inconclusive, JMJD2A Tudor inh 40µM (no result: Sfp inh)
COc1ccccc1NC(=O)C1C2C=CC(O2)C1C(=O)O (centres undefined)	BAZ2B inh inconclusive, G9a block 50.1µM (no result: HP1b chromo inh, JMJD2A Tudor inh)
COc1ccc(C2c3c(ncn(CCCN4CCOCC4)c3=N)Oc3ccc4ccccc4c32)cc1OC (centres undefined)	G9a block inconclusive, JMJD2A Tudor inh inconclusive
CN(C)S(=O)(=O)c1cccc(NC(=O)c2cc(-c3cccs3)nc3ccccc23)c1	none
COc1ccc(OC)c(Cc2nnc(CCC(=O)NCc3ccc(C)s3)o2)c1	BAZ2B inh inconclusive, G9a block 25µM
CCCc1n[nH]c(=S)n1Cc1ccco1	G9a block inconclusive, Sfp inh inconclusive, JMJD2A Tudor inh 5µM
O=C1NC2(C=Cc3c(ccc4ccccc34)O2)Oc2ccccc21 (centres undefined)	none (no result: G9a block)
